# An excerpt weighted towards active compounds, which were near 9.5% of everything screened.
# RE007 growth inh: less growth of the S. pombe RE007 Vpr strain. actives 0.21% (n = 360,000). AID 651644. S. pombe RE007 Vpr strain, BacTiter-Glo ATP luminescence, 24 h. Potency, µM (highest dose often 92.2 µM), without a hit: at the top dose activity change, negative = less growth, most hits filed as inhibitors; active means well fitted falling curve with a large enough effect; inconclusive means small, poorly fitted or top-dose-only effect; inactive means no such curve, though single readings can be large or run the other way; further: on the % scale 0 is the no-effect control and ±100 the full control effect; nearly all actives have a fitted effect of over 50% in size
#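 Fission yeast strain RE007, carrying one chromosomally integrated HIV-1 vpr copy, was seeded at OD 0.01 in PMG+AL medium with 23 nL pinned compound. After 24 h at 30 °C and 99% humidity, viability was read by BacTiter-Glo luminescence.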
# NS1 function inh: influenza NS1 inhibition. actives 0.4% (n = 270,000). Potency, µM (top dose mostly 46.1 µM), inactives show at the highest dose activity, positive = more growth; further: actives are rising curves; nearly all actives have a fitted effect of over 50% in size
#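 A cell-based growth assay was used: compounds that relieve NS1-induced slow growth of budding yeast raise OD600. Assay medium was yeast nitrogen base with ammonium sulphate and -URA supplement, pH 6.0, with 2% galactose.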
# Pf growth 48h: inhibits P. falciparum growth in the first generation, 48 h. P. falciparum luciferase growth in erythrocytes, 48 h. Potency, µM (top dose mostly 28.7 µM), inactives show top-dose activity change, negative = inhibition, most hits filed as inhibitors. actives 5.9% (n = 310,000). AID 504832; active means well fitted inhibition curve with a large enough effect; inconclusive means small, poorly fitted or top-dose-only effect, or another doubt; inactive means no such curve, though single readings can be large or run the other way; further: on the % scale 0 is the no-effect control and ±100 the full control effect
#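 Read-out is firefly luciferase luminescence from an integrated reporter in P. falciparum, so falling signal marks reduced parasite growth. Infected erythrocytes were at 2% hematocrit and 0.1% parasitemia (final) in Albumax-supplemented RPMI 1640.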
# SARS PLP yeast: inhibitors of SARS-CoV papain-like protease in yeast | S. cerevisiae expressing SARS-CoV PLpro, growth rescue | Potency, µM (titrated, usually from 32.9 µM), for the others: at the top dose activity, positive = growth rescue, actives largely listed as activators | actives 0.19% (n = 330,000); further: 0% is about no effect; nearly all actives have a fitted effect of over 55% in size
# Pf growth 96h: inhibits malaria parasite growth, 96 h | P. falciparum luciferase reporter growth, 96 h | Potency, µM (doses to about 28.7 µM), for the others: top-dose activity change, negative = inhibition, most hits filed as inhibitors | actives 6.9% (n = 320,000); active means well fitted inhibition curve with a large enough effect; inconclusive means small, poorly fitted or top-dose-only effect, or another doubt; inactive means no such curve, though single readings can be large or run the other way; further: on the % scale 0 is the no-effect control and ±100 the full control effect
#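 Readout is luminescence from an integrated firefly luciferase in P. falciparum. Red cells, 2% hematocrit and 0.05% parasitemia final, were cultured with compound through two parasite generations (96 hours) at 37 C, 5% CO2.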
# The depositor's hits bear a star; u = inconclusive; x = no result given; [ ] = remark or other dose. Unless noted, the call rests on the fitted dose curve. Potency means the concentration at half of the fitted maximal effect.
SMILES,RE007 growth inh,NS1 function inh,Pf growth 48h,SARS PLP yeast,Pf growth 96h
O=C(Cn1cnc2ccccc2c1=O)NCCC(=O)Nc1ccc2c(c1)OCCO2,-4%,5%,52%,-2%,10µM*
CC(C)NC(=O)C1CCN(C(=O)c2cc3sccc3n2Cc2ccc(F)cc2)CC1,-4%,-15%,x,4%,x
CSc1nnc2c3c4c(sc3c(=O)n(-c3ccccc3)n12)CC(C)(C)OC4,11%,-2%,0.74µM*,10%,x
COc1cc(C(=O)OCCCN2CCCN(CCCOC(=O)c3cc(OC)c(OC)c(OC)c3)CC2)cc(OC)c1OC,-9%[18.4 µM],-13%,9.5µM*,x,-15%
COc1ccc(C(=O)/C=C/c2ccsc2)cc1CSCC(=O)O,-6%,1%,u,-4%,6.6µM*
CC(C)C[C@H](NC(=O)c1nc[nH]c1C(=O)NCC(=O)OCc1ccccc1)C(=O)OC(C)(C)C,10%,u,56%,-1%,136%
OCCC1CN(CC2CC2)CCN1Cc1ccc(F)c(F)c1 (configuration not stated),4%,13%,35%,u,13µM*
Cn1c(=O)c2cc(NC(=S)NCc3ccccc3F)ccc2n1C,3%,x,x,x,x
O=C(O)[C@H]1CN(C/C=C/P(=O)(O)O)CCN1,x,x,-2%,x,12%
O=C1C(Cc2ccccc2)S/C(=N/N=C/c2ccco2)N1c1ccccc1 (configuration not stated),3%,21%,8%,1%,0.26µM*
COc1cc(O)c(C(CCN2CCCC(C)C2)c2cc(OC)c(OC)c(OC)c2)c(OC)c1 (configuration not stated),-14%,-6%,1.3µM*,0%,0.52µM*
Cn1c(=O)[nH]c(=O)c2c1nc(SCC(O)CCl)n2Cc1ccccc1 (configuration not stated),4%,10%,-2%,13%,u
CCN(CC)S(=O)(=O)c1ccc2[nH]cc(C(=O)NCCC3=CCCCC3)c(=O)c2c1,29%,-37%,8.3µM*,0%,-29%
Cn1nc(-c2ccc(Cl)cc2)cc1NC(=O)CCCC(=O)O,2%,3%,16%,0%,26%
Cc1noc(C)c1COc1ccccc1C(=O)N1CCN(S(=O)(=O)c2cccc(Cl)c2)CC1,-1%,x,u,1%,-25%
COc1ccc([C@H]2C[C@@H](O)[C@H](n3cc(COC(=O)c4ccccc4)nn3)CN2C(=O)c2cccs2)cc1,-18%,x,x,x,x
O=C(Nc1cccc(Cl)c1)N(CCN1CCOCC1)Cc1cccc(Cl)c1,-2%,-145%,u,-29%,38%
CSc1nc(N(C)NC(=O)c2ccc(Cl)cc2)c2ccccc2n1,-3%,9%,3.3µM*,-2%,3.7µM*
COc1ccc(S(=O)(=O)N2CCC3(CC2)OCCN3S(=O)(=O)c2c(C)cc(C)cc2C)cc1,3%,x,1µM*,x,0.83µM*
CCN1C/C(=C\c2cccc([N+](=O)[O-])c2)C(=O)/C(=C/c2cccc([N+](=O)[O-])c2)C1,u,-28%,2.9µM*,-27%,42%
Cc1ccc(NC(=O)c2cc(-c3cc(Cl)ccc3C)n[nH]2)cc1NS(C)(=O)=O,-10%,x,x,x,x
COc1cc([N+](=O)[O-])ccc1NC(=O)C1C2C=CC(C2)C1C(=O)O (configuration not stated),0%,-13%,u,0%,12µM*
COc1ccc(/C=C2\CN(Cc3ccccc3)C/C(=C\c3ccc(OC)c(O)c3)C2=O)cc1O,4%,15%,3.3µM*,4%,3.7µM*
Cc1csc(SCC(=O)NC2CCS(=O)(=O)C2)n1 (configuration not stated),-5%,x,x,-2%,x
Cc1cccc(C)c1NC(=O)CN(C)C(=O)c1ccc(-c2cccc(C(F)(F)F)c2)o1,-12%,x,12µM*,6%,u
SMILES,RE007 growth inh,NS1 function inh,Pf growth 48h,SARS PLP yeast,Pf growth 96h
COCCN1CCN(Cc2nc(Cc3ccc(OC)c(OC)c3)no2)CC1,15%,0%,6%,-1%,-20%
Cc1ccc(-n2c(C3CC3c3ccc(Cl)cc3)n[nH]c2=S)cc1 (configuration not stated),-3%,18%,x,u,9.3µM*
C[C@H]1OC(OC2C(O)[C@@H](O)C(OC3C(O)[C@@H](O)C(O)O[C@@H]3CO)O[C@@H]2CO)[C@H](O)C(O)C1N[C@H]1C=C(CO)[C@@H](O)[C@H](O)C1O (some centres not stated),x,x,4%,x,-4%
c1cnn(-c2cncc(-n3cccn3)n2)c1,10%,8%,58%,0%,-20%
COc1ccccc1C(=O)COC(=O)c1cc([N+](=O)[O-])ccc1N1CCOCC1,-24%,x,4.7µM*,-3%,u
CCCCN1CCc2c1nc1ccc(Br)cc1c2N,-5%,-7%,x,0%,1.7µM*
Cc1cc(NCc2ccccc2)c2ccccc2n1,5%,u,3.3µM*,-2%,u
CCCCCOc1ccc(/C(C)=N/NC2=NCCN2)cc1,u,-59%,7.4µM*,-2%,12µM*
Cc1ccsc1/C=C1/NC(=O)N(Cc2ccc(F)cc2)C1=O,-4%,1%,u,-1%,18%
COc1ccc(/C=C/C(=O)Nc2ccccc2Cl)cc1S(=O)(=O)N1CCOCC1,10%,-5%,10µM*,3%,10µM*
CNS(=O)(=O)c1cnccc1N1CCN(C)CC1,2%,-5%,4%,-21%,-12%
COc1ccc(Br)cc1CNC(=O)C1CCN(S(=O)(=O)N2CCC(C)CC2)CC1,-7%,-8%,u,-5%,12µM*
O=C(c1ccc([N+](=O)[O-])cc1)N1CCN(c2cccc3[nH]ccc23)CC1,-1%,0%,u,-2%,u
FC(F)Oc1ccc(-n2cc(-c3ccccc3)[n+]3c2CCCCC3)cc1,-2%,0%,1.2µM*,-1%,u
CCc1nnc(NC(=O)CCC(=O)N2CCCC2)s1,21%,1%,2%,1%,-8%
O=C(Nc1ccc(Cl)c(Cl)c1)Nc1cc(C(=O)NC2CC2)ccc1Cl,x,4%,13µM*,-4%,u
Cc1ccccc1-c1csc(N)n1,-22%,x,x,x,x
CCN(c1cccc2ccccc12)S(=O)(=O)c1cccs1,-10%,x,x,-7%,x
Cc1oc2cc3oc(=O)cc(C)c3cc2c1C,4%,-2%,51%,-2%,34%
O=C(O)CSc1ncnc2scc(-c3ccccc3)c12,-14%,-4%,9%,0%,9%
O=C1CC(N2CCC(c3nc4ccccc4o3)CC2)C(=O)N1c1ccc(Cl)c(C(F)(F)F)c1 (configuration not stated),28µM*,-132%,-10%,u,x
O=C(CSc1nnc(CNC(=O)c2c(F)cccc2Cl)o1)c1ccccc1,5%,7%,-7%,-24%,9.3µM*

# High-throughput results (PubChem)
